Results as given in publication PMC5540273 (PLoS ONE, 2017).

Tests used:
Settings in all cases: concentration: 1 μM, replicates: in singlicate; n = 1
SRPK1 = test system: SRPK1
SRPK2 = test system: SRPK2
SRPK3 = test system: SRPK3
STK16 = test system: STK16
STK33 = test system: STK33
STK35 = test system: STK35
STK36 = test system: STK36
STK39 = test system: STK39
SYK = test system: SYK
SgK110 = test system: SgK110
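Also: KINOMEscan kinase panel screen.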

Row | Structure (SMILES) | %Inh (SRPK1) | %Inh (SRPK2) | %Inh (SRPK3) | %Inh (STK16) | %Inh (STK33) | %Inh (STK35) | %Inh (STK36) | %Inh (STK39) | %Inh (SYK) | %Inh (SgK110)
1 | COc1cccc(C2=C(Nc3cccc(C(=O)O)c3)C(=O)NC2=O)c1 [SB-390770] | 8% | 24% | 11% | 8% | 2% | 12% | 4% | 0% | 30% | 3%
2 | O=C1NC(=O)C(c2ccccc2)=C1Nc1cccc(O)c1 [SB-390534] | 20% | 7% | 0% | 0% | 4% | 2% | 0% | 4% | 6% | 0%
3 | COc1cccc(-n2cnc3c(N)ncnc32)c1 [SKF-97416] | 2% | 6% | 0% | 16% | 12% | 0% | 0% | 29% | 4% | 0%
4 | CCn1c(-c2nonc2N)nc2ccccc21 [SB-693162/GW549034] | 0% | 0% | 24% | 23% | 15% | 0% | 0% | 37% | 0% | 0%
